Screening data as filed in PubChem.
GBA activity – alters purified human glucocerebrosidase activity. P04062. Potency, µM. purified enzyme, resorufin glucoside fluorescence (screen aimed at inhibitors), 20 min. AID 360. actives 1.1% (n = 48,000); in the data active means potency below about 15 µM; inconclusive means mostly about 16 µM to 33 µM;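 further: potency means the concentration at half of the fitted maximal effect; the screen sought inhibitors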
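Compounds titrated against 0.2 nM normal enzyme, 30 uM resorufin beta-D-glucopyranoside substrate, citrate/phosphate buffer with taurocholate and tween-20, pH 5.9. Reaction ran 20 min at room temperature; fluorescence (Ex 548/Em 600) gave AC50.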
A350 fluor – compounds fluorescent in Alexa 350 spectral region | actives 11% (n = 59,000) | AID 590 | Compound autofluorescence, 340/450 nm, Alexa 350 dye-equivalents; stronger effect = higher value | max dye-equivalent concentration, M; in the data active means max dye-equivalent concentration above about 10 nM; inconclusive means mostly about 1.1 nM to 9.6 nM
HSD17B inh – HSD17B dehydrogenase inhibition | Potency, µM (doses to about 57.1 µM), for inactives: at the highest dose activity change, negative = inhibition, most hits filed as inhibitors | recombinant HSD17B10, NADH fluorescence kinetic | actives 7.6% (n = 75,000) | Q99714 | AID 893;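 further: the protocol describes HADH2 (HSD17B10) and not the HSD17B4 of the title; potency means the concentration at half of the fitted maximal effect; on the % scale 0 is the no-effect control and ±100 the full control effect; nearly all actives have a fitted effect of over 70% in size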
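Activity followed as NADH fluorescence increase (ex 360, em 450 nm) every 30 seconds for 4 min, using final 90 uM beta-hydroxybutyryl CoA and 1 mM NAD+. Recombinant His-tagged enzyme, 20 nM, pH 9.0 Tris buffer, 15 min compound preincubation.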
4MU fluor – compounds fluorescent in 4-MU spectral region; compound autofluorescence, 340/450 nm, 4-MU equivalents; stronger effect = higher value; max dye-equivalent concentration, M; actives 11% (n = 59,000); AID 589; in the data active means max dye-equivalent concentration above about 10 nM; inconclusive means mostly about 1.1 nM to 9.6 nM
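Intrinsic fluorescence at 340/450 nm (ex/em) was read after 15 min at room temperature in pH 8.0, 100 mM Tris. Each compound concentration expressed as 4-MU-equivalent concentration from a six-point 4-MU standard series on each plate.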
HADH2 inhib – HADH2 (human) dehydrogenase inhibition | Q99714 | recombinant HADH2, NADH fluorescence, beta-hydroxybutyryl-CoA | Potency, µM (highest dose often 57.1 µM), for the others: at the top dose activity change, negative = inhibition, hits mostly inhibitors | actives 3.4% (n = 73,000) | AID 886; further: potency means the concentration at half of the fitted maximal effect; on the % scale 0 is the no-effect control and ±100 the full control effect; nearly all actives have a fitted effect of over 60% in size
Target sequence (Q99714 whole entry, looked up, one chain of several): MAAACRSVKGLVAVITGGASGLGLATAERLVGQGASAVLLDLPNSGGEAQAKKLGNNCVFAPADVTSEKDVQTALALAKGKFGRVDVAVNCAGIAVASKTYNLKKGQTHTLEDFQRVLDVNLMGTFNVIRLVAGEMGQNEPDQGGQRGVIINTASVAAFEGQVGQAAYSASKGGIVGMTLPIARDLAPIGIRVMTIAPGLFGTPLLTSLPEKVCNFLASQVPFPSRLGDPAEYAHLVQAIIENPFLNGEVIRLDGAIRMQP
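Activity measured as NADH fluorescence gain (360/450 nm), taken as the change between first and last reads of a 4-min kinetic run. Conditions: pH 9.0 Tris buffer, 20 nM E. coli-expressed His-tagged enzyme, 1 mM NAD+, 90 uM beta-hydroxybutyryl-CoA; 15-min compound preincubation.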
AID923 – qHTS Assay for Allosteric/Competitive Inhibitors of Caspase-1: Spectroscopic Profiling in AFC Spectral Region; compound fluorescence, AFC spectral region (405/520 nm); Potency, µM (top dose mostly 57.5 µM), for the others: at the top dose fluorescence increase, hits mostly activators; actives 1.1% (n = 75,000); AID 923, 2007; further: potency means the concentration at half of the fitted maximal effect; 0% is about no effect
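Titrations up to 57 uM read every 20 sec for 3 min (405/520 nm) with 50 nM caspase 1 and 5 uM Ac-WEHD-AFC, pH 7.5 HEPES buffer. Fluorescence-vs-time intercept gave baseline, scaled against on-plate AFC standard.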
Starred values were filed as active, the others as inactive; ! = not active in a repeat; [ ] = dose if it differs, or a comment. Compounds with a hit are over-represented: about 13% of the library has one in this group of screens. Unless noted, the call rests on the fitted dose curve; in most records, active means well fitted curve in the direction sought with a large enough effect; inconclusive means small, poorly fitted or top-dose-only effect, or another doubt; inactive means no such curve, though single readings can be large; an effect the other way counts as inactive or inconclusive.

O=C(CSc1ncn(-c2ccccc2)n1)N1CCN(c2ccccc2)CC1 was read as GBA activity >77, A350 fluor inactive, HSD17B inh -7%, 4MU fluor inactive, HADH2 inhib inconclusive and AID923 0%.
Screening CCOc1nc(C)ccc1-c1noc(-c2ccccn2)n1 returned A350 fluor 6.2e-08M*, HSD17B inh 25µM*, 4MU fluor 6.3e-08M*, HADH2 inhib 25µM* and AID923 1%.
`Nc1nc(Nc2cccc3ccccc23)nc(C2CCCC2=O)n1` (stereo not given) gave GBA activity 1.5*, A350 fluor inactive, HSD17B inh 6%, 4MU fluor inactive, HADH2 inhib 1% and AID923 0%.
Screening O=C(Nc1ccccc1)OC[C@H](CN1CCCCC1)OC(=O)Nc1ccccc1 returned A350 fluor 6.4e-08M*, HSD17B inh -5%[25.6 µM], 4MU fluor 7.3e-08M*, HADH2 inhib 5%[25.6 µM] and AID923 -1%[25.7 µM].
For CCOCCCn1c(=N)c(C(=O)NCc2ccc3c(c2)OCO3)cc2c(=O)n3cccc(C)c3nc21 the results were GBA activity >77, A350 fluor 2.2e-07M*, HSD17B inh inconclusive, 4MU fluor 1.6e-07M*, HADH2 inhib 5% and AID923 inconclusive.
`CCc1cc(=O)oc2cc(OCC(=O)N3CCc4ccccc43)ccc12` gave GBA activity >77, A350 fluor 3.5e-07M*, HSD17B inh 25µM*, 4MU fluor 2.7e-07M*, HADH2 inhib 4% and AID923 0%.
For Cc1cc(=O)oc2cc(OCC(=O)N3CCCC(C)C3)ccc12 (stereo not given) the results were GBA activity >77, A350 fluor inconclusive, HSD17B inh 32µM*, 4MU fluor inconclusive, HADH2 inhib -3% and AID923 -2%.
For CN(C(=O)C1CCOC1)c1nnc(-c2ccccn2)s1 (stereo not given) the results were GBA activity >77, A350 fluor inactive, HSD17B inh inactive, 4MU fluor inactive, HADH2 inhib 336% and AID923 2%.
`O=C(Nc1ccccc1F)NC1CCN(Cc2nnnn2Cc2ccc(F)cc2)CC1` gave GBA activity >77, A350 fluor inactive, HSD17B inh -5%, 4MU fluor inactive, HADH2 inhib 5% and AID923 -1%.
For CCO/C(C)=N/n1c2nc3ccccc3nc2c2c(=O)n(CC(C)C)c(C)nc21 the results were A350 fluor 3.2e-08M* and 4MU fluor 2.8e-08M*.
`COc1cc(OC)cc(C(=O)NCc2cccnc2)c1` gave GBA activity >77, A350 fluor inactive, HSD17B inh -5%, 4MU fluor inactive, HADH2 inhib -1% and AID923 0%.
`CCCCN(C)C(=O)c1cn(C)c2ccc(S(=O)(=O)N(C)C)cc2c1=O` gave HSD17B inh 3%, HADH2 inhib -7% and AID923 -2%.
Screening Cn1c(C(=O)N2CCN(C3CCCCC3)CC2)cc2c(=O)n(C)c3ccccc3c21 returned HSD17B inh 3%, HADH2 inhib 8% and AID923 -1%.
Cc1cc(C)cc(NC(=O)C2CCN(S(=O)(=O)c3c(C)n[nH]c3C)CC2)c1 was read as GBA activity >77, A350 fluor 1.2e-08M*, HSD17B inh 3%, 4MU fluor inconclusive, HADH2 inhib 1% and AID923 -2%.
For COc1cc2c(cc1OC)-c1nnc(-c3cccs3)n1C(C)(C)C2 the results were HSD17B inh 32µM*, HADH2 inhib 37% and AID923 -2%.
Screening CCn1cc(C(=O)O)c(=O)c2cnc(N3CCNCC3)nc21 returned A350 fluor inactive, HSD17B inh -7%, 4MU fluor inactive, HADH2 inhib -4%[25.6 µM] and AID923 0%.
For CCn1cc(C(=O)O)c(=O)c2cc(F)c(N3CCN[C@@H](C)C3)c(F)c21 the results were A350 fluor 1.5e-08M*!, HSD17B inh 13µM*, 4MU fluor 1.8e-08M*!, HADH2 inhib 16µM* and AID923 1%[25.7 µM].
`Cn1c2ccccc2c2c(C(=O)O)cn(C3CCCC3)c(=O)c21` gave HSD17B inh 32µM*, HADH2 inhib inconclusive and AID923 -2%.
For Cc1n[nH]c(C)c1S(=O)(=O)N1CCN(c2ccccn2)CC1 the results were GBA activity >77, A350 fluor inactive, HSD17B inh 25µM*, 4MU fluor inactive, HADH2 inhib 3% and AID923 -1%.
Screening Fc1ccc2[nH]c3c(N4CCN(c5ccccc5)CC4)ncnc3c2c1 returned GBA activity >77, A350 fluor inactive, HSD17B inh inconclusive, 4MU fluor inactive, HADH2 inhib inconclusive and AID923 3%.
For CC(C)(C)n1nnnc1C(c1cccnc1)N1CCN(C2CCCCC2)CC1 (stereo not given) the results were GBA activity >77, A350 fluor inconclusive, HSD17B inh 3%, 4MU fluor inactive, HADH2 inhib -2% and AID923 -2%.
For Cc1onc(-c2ccccc2Cl)c1C(=O)Nc1cccc(-c2nc3ncccn3c2C)c1 the results were GBA activity inactive, A350 fluor 7.1e-07M*, HSD17B inh 13µM*, 4MU fluor 6.9e-07M*, HADH2 inhib -16% and AID923 6%.
`COC(=O)c1cccnc1-n1c(=O)c2cccnc2n(Cc2ccc(Cl)cc2)c1=O` gave GBA activity >77, A350 fluor 4.7e-08M*, HSD17B inh -17%, 4MU fluor 4.9e-08M*, HADH2 inhib 1% and AID923 1%.
`CC(C)NC(=O)c1cc(C(=O)c2cc(Cl)ccc2O)coc1=N` gave GBA activity inconclusive, A350 fluor 8.8e-08M*, HSD17B inh -11%, 4MU fluor 6.1e-08M*, HADH2 inhib -5% and AID923 0%.
Cc1nc2scc(-c3ccccc3)c2c(=O)n1/N=C/c1ccco1 was read as GBA activity >77, A350 fluor inactive, HSD17B inh 6%, 4MU fluor inactive, HADH2 inhib -2% and AID923 1%.
For Cc1ccc(S(=O)(=O)c2c(C)nn(C(C)(C)C)c2OC(=O)c2ccc(Br)o2)cc1 the results were GBA activity 13*, A350 fluor inactive, HSD17B inh -9%, 4MU fluor inactive, HADH2 inhib -2% and AID923 2%.
For CCCOc1nc2c(c(=O)n(C)c(=O)n2C)n1CC the results were GBA activity >77, A350 fluor 1.5e-08M*, HSD17B inh 2%, 4MU fluor 1.4e-08M*, HADH2 inhib 21% and AID923 -2%.
For CCOc1cc2[nH]c(=S)n(CCCCC(=O)NCc3ccco3)c(=O)c2cc1OCC the results were GBA activity >77, A350 fluor inactive, HSD17B inh -3%, 4MU fluor inactive, HADH2 inhib 14% and AID923 -1%.
